Measurements as given in PubChem BioAssay (Tox21).
Inconclusive results are not listed. Calls of active or inactive are those of the source. Unless noted, calls follow the shape of the dose curve; as a rule, active = well fitted curve in the direction sought with a large enough effect in the repeat runs; inconclusive = weak or mixed curves; inactive = no such curve, though single readings can be large; an effect the other way counts as inactive or inconclusive.

Columns and labels:
[1] = qHTS assay to identify small molecule antagonists of the glucocorticoid receptor (GR) signaling pathway - cell viability counter screen (AID 720693); also: nearly all actives have a fitted effect of over 55% in size
[2] = qHTS assay for identifying genotoxic compounds that show differential cytotoxicity against isogenic chicken DT40 cell lines with known DNA damage response pathways - wild type cell line (AID 743012); also: nearly all actives have a fitted effect of over 60% in size
How it was run: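 CellTiter-Glo luminescence readout of viability in wild type DT40 cells after 40 h compound exposure at 37 C/5% CO2; 300 cells/well; reagent incubated 30 min at room temperature before reading.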

[3] = qHTS assay for identifying genotoxic compounds that show differential cytotoxicity against isogenic chicken DT40 cell lines with known DNA damage response pathways - Rev3 mutant cell line (AID 743014); also: nearly all actives have a fitted effect of over 55% in size
[4] = qHTS assay for identifying genotoxic compounds that show differential cytotoxicity against isogenic chicken DT40 cell lines with known DNA damage response pathways - Rad54/Ku70 mutant cell line (AID 743015); also: nearly all actives have a fitted effect of over 60% in size
[5] = qHTS assay to identify small molecule antagonists of the androgen receptor (AR) signaling pathway - cell viability counter screen (AID 743033; also: nearly all actives have a fitted effect of over 45% in size)
[6] = target: Androgen receptor (Homo sapiens) (UniProt P10275); assay: qHTS assay to identify small molecule agonists of the androgen receptor (AR) signaling pathway (AID 743036; active = well fitted activation curve with a large enough effect in the signal ratio in the repeat runs, with a control signal flat, not every such curve was filed as active; the % refers to the signal ratio)
Sequence of Androgen receptor (Homo sapiens) (P10275 whole entry, looked up): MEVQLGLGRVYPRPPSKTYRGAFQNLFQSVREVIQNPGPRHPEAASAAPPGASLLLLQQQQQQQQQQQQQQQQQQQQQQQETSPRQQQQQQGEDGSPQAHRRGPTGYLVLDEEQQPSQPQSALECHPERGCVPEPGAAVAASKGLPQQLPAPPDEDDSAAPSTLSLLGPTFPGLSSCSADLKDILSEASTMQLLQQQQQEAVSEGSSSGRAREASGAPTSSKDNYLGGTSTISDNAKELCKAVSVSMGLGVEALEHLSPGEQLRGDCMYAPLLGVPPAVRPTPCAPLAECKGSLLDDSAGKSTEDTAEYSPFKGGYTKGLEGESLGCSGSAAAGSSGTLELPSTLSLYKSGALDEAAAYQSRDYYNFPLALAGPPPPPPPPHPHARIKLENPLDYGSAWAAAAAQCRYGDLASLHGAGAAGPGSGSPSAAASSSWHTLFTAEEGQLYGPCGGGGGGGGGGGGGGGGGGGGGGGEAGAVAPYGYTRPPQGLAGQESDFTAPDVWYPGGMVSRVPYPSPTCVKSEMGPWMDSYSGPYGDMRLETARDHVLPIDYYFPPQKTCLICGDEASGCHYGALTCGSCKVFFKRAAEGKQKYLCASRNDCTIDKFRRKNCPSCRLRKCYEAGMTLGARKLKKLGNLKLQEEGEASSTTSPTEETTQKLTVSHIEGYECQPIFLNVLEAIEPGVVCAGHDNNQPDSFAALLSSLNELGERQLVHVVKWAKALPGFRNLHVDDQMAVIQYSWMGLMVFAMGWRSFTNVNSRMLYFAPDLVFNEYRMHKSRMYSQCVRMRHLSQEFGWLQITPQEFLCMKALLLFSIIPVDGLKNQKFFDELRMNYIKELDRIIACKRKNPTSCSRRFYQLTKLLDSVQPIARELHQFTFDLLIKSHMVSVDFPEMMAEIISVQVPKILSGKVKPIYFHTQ
How it was run: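 Fluorescence from a beta-lactamase FRET substrate served as read-out in AR-UAS-bla GripTite HEK293 cells. Cells were treated with DMSO-dissolved compounds for 16 h at 37C, then with LiveBLAzer B/G substrate for 2 h at room temperature.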

[7] = target: Androgen receptor (Homo sapiens) (UniProt P10275); assay: qHTS assay to identify small molecule agonists of the androgen receptor (AR) signaling pathway using the MDA cell line (AID 743040; also: nearly all actives have a fitted effect of over 20% in size)
How it was run: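 Luciferase agonist assay: 16 h compound exposure at 37C without CO2 in MDA-kb2 AR-luc cells, whose MMTV promoter responds to both AR and GR. Luminescence measured after 30 min room-temperature incubation with ONE-Glo.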

[8] = qHTS assay to identify small molecule antagonists of the thyroid receptor (TR) signaling pathway - cell viability counter screen (AID 743064); also: nearly all actives have a fitted effect of over 50% in size
How it was run: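 Fluorescence from CellTiter-Fluor, added after 23.5 h exposure at 37 °C, reported viability of GH3.TRE-Luc cells co-treated with compound and 1 nM T3. Measured in the same wells as the luciferase TR readout.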

[9] = qHTS assay to identify small molecule antagonists of the thyroid receptor (TR) signaling pathway (AID 743065); also: series mostly up to about 70 µM; nearly all actives have a fitted effect of over 55% in size
How it was run: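 Antagonism measured as loss of luciferase signal in GH3 cells stably carrying a TRE-luciferase reporter, co-treated with compound and T3 (1 nM final) for 23.5 h at 37 C. Viability was read in the same well by CellTiter-Fluor.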

[10] = test system: thyroid hormone receptor (rat, GH3 cells); assay: qHTS assay to identify small molecule agonists of the thyroid receptor (TR) signaling pathway (AID 743066; calls by dose curve)
[11] = target: Estrogen receptor (Homo sapiens) (UniProt P03372); assay: qHTS assay to identify small molecule antagonists of the estrogen receptor alpha (ER-alpha) signaling pathway (AID 743069; active = well fitted curve in the direction sought with a large enough effect in the signal ratio in the repeat runs, not every such curve was filed as active; the % refers to the signal ratio)
Sequence of Estrogen receptor (Homo sapiens) (P03372 whole entry, looked up): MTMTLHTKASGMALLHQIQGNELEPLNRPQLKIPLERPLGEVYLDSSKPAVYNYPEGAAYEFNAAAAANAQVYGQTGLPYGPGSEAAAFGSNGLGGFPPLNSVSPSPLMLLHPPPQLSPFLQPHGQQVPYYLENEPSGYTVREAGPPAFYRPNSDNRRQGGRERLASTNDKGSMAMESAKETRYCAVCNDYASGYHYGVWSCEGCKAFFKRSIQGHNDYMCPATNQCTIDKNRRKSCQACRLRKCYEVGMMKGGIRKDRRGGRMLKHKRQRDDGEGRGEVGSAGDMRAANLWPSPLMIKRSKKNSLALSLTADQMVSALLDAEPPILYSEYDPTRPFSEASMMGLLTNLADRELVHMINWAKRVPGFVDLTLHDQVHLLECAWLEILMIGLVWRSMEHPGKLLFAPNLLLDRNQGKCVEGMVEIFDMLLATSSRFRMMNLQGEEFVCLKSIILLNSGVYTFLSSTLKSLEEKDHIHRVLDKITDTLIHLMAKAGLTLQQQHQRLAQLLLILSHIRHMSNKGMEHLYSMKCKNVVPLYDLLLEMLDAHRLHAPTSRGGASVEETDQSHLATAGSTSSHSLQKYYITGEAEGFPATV
How it was run: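 Antagonist mode: compounds in DMSO were co-added with 17beta-estradiol to ER-alpha-bla HEK293 cells (2% charcoal-stripped serum) and left 18 h at 37C. Reporter inhibition was measured as FRET fluorescence after 2 h LiveBLAzer substrate at room temperature.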

[12] = qHTS assay to identify small molecule antagonists of the estrogen receptor alpha (ER-alpha) signaling pathway - cell viability counter screen (AID 743074; calls by dose curve;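 also: HEK293 cells carrying ER-alpha-UAS-bla reporter stimulated with 17beta-estradiol; nearly all actives have a fitted effect of over 45% in size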)
[13] = target: Estrogen receptor (Homo sapiens) (UniProt P03372); assay: qHTS assay to identify small molecule agonists of the estrogen receptor alpha (ER-alpha) signaling pathway (AID 743075; calls by dose curve;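 also: HEK293 GripTite cells with ER-alpha and UAS-driven beta-lactamase reporter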)
[14] = qHTS assay to identify small molecule antagonists of the estrogen receptor alpha (ER-alpha) signaling pathway using the BG1 cell line (AID 743080; calls by dose curve;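 also: BG1 cells stimulated with 17beta-estradiol alongside compound; series mostly up to about 70 µM; nearly all actives have a fitted effect of over 25% in size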)
How it was run: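 BG1Luc4E2, endogenous ER-alpha, 4xERE-luc; 5 d charcoal-stripped FBS, phenol red free; 24 h plating; cpd + 17beta-estradiol 21.5 h, 37 C/5% CO2; CellTiter-Fluor viability 30 min, then ONE-Glo luciferase 30 min RT.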

[15] = qHTS assay to identify small molecule antagonists of the estrogen receptor alpha (ER-alpha) signaling pathway using the BG1 cell line - cell viability counter screen (AID 743081);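 also: compound given together with 17beta-estradiol as the ER stimulus; series mostly up to about 70 µM; nearly all actives have a fitted effect of over 45% in size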
Aromatase (Homo sapiens) = Aromatase (Homo sapiens) (UniProt P11511); assay: qHTS assay to identify aromatase inhibitors (AID 743083); also: series mostly up to about 70 µM; nearly all actives have a fitted effect of over 55% in size
Sequence of Aromatase (Homo sapiens) (P11511 whole entry, looked up): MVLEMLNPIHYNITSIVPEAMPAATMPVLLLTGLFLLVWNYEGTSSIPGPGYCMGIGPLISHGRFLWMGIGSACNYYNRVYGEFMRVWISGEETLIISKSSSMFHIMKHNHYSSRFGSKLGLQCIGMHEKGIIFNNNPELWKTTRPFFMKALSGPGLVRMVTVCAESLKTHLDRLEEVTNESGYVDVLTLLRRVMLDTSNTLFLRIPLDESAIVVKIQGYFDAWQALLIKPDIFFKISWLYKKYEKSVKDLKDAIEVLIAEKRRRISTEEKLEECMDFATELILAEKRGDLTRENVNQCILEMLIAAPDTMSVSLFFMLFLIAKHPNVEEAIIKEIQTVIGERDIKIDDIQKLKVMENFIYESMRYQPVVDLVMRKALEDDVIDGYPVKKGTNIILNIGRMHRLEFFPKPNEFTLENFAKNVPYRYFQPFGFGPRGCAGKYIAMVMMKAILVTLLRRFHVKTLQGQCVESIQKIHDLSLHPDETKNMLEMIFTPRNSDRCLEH

[16] = qHTS assay to identify aromatase inhibitors - cell viability counter screen (AID 743084)
[17] = qHTS assay to identify small molecule antagonists of the androgen receptor (AR) signaling pathway using the MDA cell line - cell viability counter screen (AID 743041; also: nearly all actives have a fitted effect of over 45% in size)
How it was run: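 Viability read by CellTiter-Fluor fluorescence in the same wells as the antagonist screen, added after 15.5 h of a 16 h, 37C exposure. Human breast carcinoma MDA-kb2 AR-luc cells, compounds co-dosed with agonist R1881.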

[18] = target: Estrogen receptor (Homo sapiens) (UniProt P03372); assay: qHTS assay to identify small molecule agonists of the estrogen receptor alpha (ER-alpha) signaling pathway using the BG1 cell line (AID 743079); also: nearly all actives have a fitted effect of over 20% in size; also: potency is read from the fitted curve at half-maximal effect
% is scaled to controls: 0 for no effect and ±100 for the full control effect.

COCc1nnc(-c2ccc[n+]([O-])c2)n1-c1c(Cl)c(Cl)cc2[nH]c(=O)c(=O)[nH]c12
inactive: outcome [1] | Potency [2] | Potency [3] | Potency [4] | outcome [5] | outcome [6] | outcome [7] | Potency [8] | Potency [9] | Potency [10] | outcome [11] | Potency [12] | Potency [13] | Potency [14] | outcome [15] | Potency (Aromatase (Homo sapiens)) | outcome [16]

CC(C)(C)C(=O)CCc1ccc(Cl)cc1
inactive: outcome [1] | Potency [2] | Potency [3] | Potency [4] | outcome [5] | outcome [17] | Potency [8] | Potency [9] | Potency [10] | outcome [11] | Potency [12] | Potency [13] | Potency [18] | Potency [14] | outcome [15] | Potency (Aromatase (Homo sapiens)) | outcome [16]

CCCC(C)C(O)CC (stereo not drawn)
inactive: outcome [1] | Potency [2] | Potency [3] | Potency [4] | outcome [5] | outcome [17] | Potency [8] | Potency [9] | Potency [10] | Potency [12] | outcome [15] | Potency (Aromatase (Homo sapiens)) | outcome [16]

N=C(N)N
inactive: outcome [1] | Potency [2] | Potency [3] | Potency [4] | outcome [5] | outcome [17] | Potency [8] | Potency [12] | outcome [15] | Potency (Aromatase (Homo sapiens)) | outcome [16]

CCCCc1ccc(Cl)cc1
inactive: outcome [1] | Potency [2] | Potency [3] | Potency [4] | outcome [5] | outcome [17] | Potency [8] | outcome [11] | Potency [12] | Potency [13] | Potency [18] | Potency [14] | outcome [15] | Potency (Aromatase (Homo sapiens)) | outcome [16]

CCCCCCCCS(=O)(=O)O
inactive: outcome [1] | Potency [2] | Potency [3] | Potency [4] | outcome [5] | outcome [17] | Potency [9] | Potency [10] | Potency [12] | outcome [15] | Potency (Aromatase (Homo sapiens)) | outcome [16]

C=CCn1cc[n+](C)c1
inactive: outcome [1] | Potency [2] | Potency [3] | Potency [4] | outcome [5] | Potency [8] | Potency [9] | Potency [10] | outcome [11] | Potency [12] | Potency [13] | Potency [18] | Potency [14] | outcome [15] | Potency (Aromatase (Homo sapiens)) | outcome [16]

CCC(C)(C)C
inactive: outcome [1] | Potency [2] | Potency [3] | Potency [4] | outcome [5] | outcome [17] | Potency [9] | Potency [10] | outcome [11] | Potency [12] | Potency [13] | Potency [18] | Potency [14] | outcome [15] | Potency (Aromatase (Homo sapiens))

CCCCN(CCCC)CCCCCCN(CCCC)CCCC
inactive: outcome [1] | Potency [2] | Potency [3] | Potency [4] | outcome [5] | outcome [17] | Potency [9] | Potency [10] | outcome [11] | Potency [12] | Potency [13] | Potency [18] | Potency [14] | outcome [15] | Potency (Aromatase (Homo sapiens)) | outcome [16]

CCCC(=O)CC
active: Potency [18] 28.1 µM
inactive: outcome [1] | Potency [2] | Potency [3] | Potency [4] | outcome [5] | outcome [17] | Potency [9] | Potency [10] | outcome [11] | Potency [12] | Potency [13] | Potency [14] | outcome [15] | Potency (Aromatase (Homo sapiens)) | outcome [16]

O=C(O)/C=C(\CC(=O)O)C(=O)O
inactive: outcome [1] | Potency [2] | Potency [3] | Potency [4] | outcome [5] | outcome [17] | Potency [8] | Potency [9] | Potency [10] | outcome [11] | Potency [12] | Potency [13] | Potency [14] | outcome [15] | Potency (Aromatase (Homo sapiens)) | outcome [16]

c1cc2ccc3ccc4ccc5cccc6c(c1)c2c3c4c56
inactive: viability change, negative = cytotoxic [1] -5.31% [at 3.15 µM] | activity change, negative = cytotoxicity [2] -1.12% [at 3.82 µM] | activity, negative = cytotoxicity [3] 5.02% [at 3.82 µM] | activity change, negative = cytotoxicity [4] 5.01% [at 3.83 µM] | activity change, negative = cytotoxicity [5] 1.8% [at 3.15 µM] | viability change, negative = cytotoxic [17] 14.1% [at 3.79 µM] | activity change, negative = cytotoxic [8] 20.6% [at 3.79 µM] | activity, negative = inhibition [9] 1.62% [at 3.79 µM] | activation [10] 1% [at 3.63 µM] | activity, negative = cytotoxicity [12] 7.3% [at 3.02 µM] | activity change, negative = cytotoxicity [15] 17.4% [at 3.79 µM] | activity, negative = inhibition (Aromatase (Homo sapiens)) -7.29% [at 3.79 µM] | activity change, negative = cytotoxicity [16] 7.94% [at 3.79 µM]

COc1cc(C(=O)NC2CCCNC2)cc(OC)c1OC (stereo not drawn)
inactive: outcome [1] | Potency [2] | Potency [3] | Potency [4] | outcome [5] | outcome [17] | Potency [9] | Potency [10] | Potency [12] | Potency (Aromatase (Homo sapiens)) | outcome [16]

Cc1cc(N)no1
inactive: outcome [1] | Potency [2] | Potency [3] | Potency [4] | outcome [5] | Potency [8] | Potency [9] | Potency [10] | Potency [12] | outcome [15]

CC(C)(Sc1cc(C(C)(C)C)c(O)c(C(C)(C)C)c1)Sc1cc(C(C)(C)C)c(O)c(C(C)(C)C)c1
inactive: outcome [1] | Potency [2] | Potency [3] | Potency [4] | outcome [5] | outcome [17] | Potency [9] | Potency [10] | Potency [12] | outcome [15] | Potency (Aromatase (Homo sapiens)) | outcome [16]

CC(C)(C)c1ccc(N)cc1
inactive: outcome [1] | Potency [2] | Potency [3] | Potency [4] | outcome [5] | outcome [17] | Potency [8] | Potency [9] | Potency [10] | outcome [11] | Potency [12] | Potency [13] | Potency [14] | outcome [15] | Potency (Aromatase (Homo sapiens)) | outcome [16]

O=CN1CCCCC1
inactive: outcome [1] | Potency [2] | Potency [3] | Potency [4] | outcome [5] | outcome [17] | outcome [11] | Potency [12] | Potency [13] | Potency [18] | Potency [14] | outcome [15] | Potency (Aromatase (Homo sapiens)) | outcome [16]

CCCCCC(CC)OC(=O)CCCOc1ccc(Cl)cc1Cl (stereo not drawn)
inactive: outcome [1] | Potency [2] | Potency [3] | Potency [4] | outcome [5] | outcome [17] | Potency [8] | Potency [9] | Potency [10] | Potency [12] | outcome [15] | Potency (Aromatase (Homo sapiens)) | outcome [16]
